Laboratory results from ChEMBL document CHEMBL1961873, “Compounds: GSK PKIS; Assays: Nanosyn kinase panel” (2012).

target: Protein kinase C alpha type (Homo sapiens) (UniProt P17252); conditions: at 1 µM;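 note: reported value is the mean inhibition, measured within the GSK PKIS screening panel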

Question: `COc1ccc(-c2coc3ncnc(N)c23)cc1` was tested. Which inhibition did it give?
Answer: 1.92%

Question: `Cc1cc(O)cc(C)c1/C=C/c1cncc(-c2nn[nH]n2)c1` was tested. Which inhibition did it give?
Answer: -0.54%

Question: With `NCc1ccc(-c2nc(-c3ccc(Cl)c(O)c3)c(-c3ccncc3)[nH]2)cc1` as the molecule, how does the inhibition read?
Answer: 2.46%

Question: `Cc1ccc(C(=O)NC2CCCCC2)cc1-c1ccc(C(=O)NCC2CC2)cc1` was tested. Which inhibition did it give?
Answer: 2.17%

Question: For `COc1cccc(-n2ncc3c(N/N=C/c4cccc(F)c4)ncnc32)c1`, which inhibition is on record?
Answer: -2.41%

Question: For `[O-][S+]1CCN(Cc2ccc(-c3ccc4ncnc(Nc5ccc(OCc6ccccc6)c(F)c5)c4c3)o2)CC1`, which inhibition is on record?
Answer: 1.52%

Question: For `COc1cc2c(cc1Nc1nc(N3CCc4ccccc43)c3cc[nH]c3n1)N(C(=O)CN(C)C)CC2`, which inhibition is on record?
Answer: 1.9%

Question: With `COc1cc2ncn(-c3cc(OCc4ccccc4Cl)c(C(N)=O)s3)c2cc1OC` as the molecule, how does the inhibition read?
Answer: 1.42%

Question: With `COc1ccccc1Nc1ncc(-c2ccccc2)o1` as the molecule, how does the inhibition read?
Answer: 1.01%

Question: For `c1cnn2ncc(-c3ccnc(Nc4ccc5c(c4)OCCO5)n3)c2c1`, which inhibition is on record?
Answer: 20.4%

Question: `CS(=O)(=O)CCN(CC#N)Cc1ccc(-c2ccc3ncnc(Nc4ccc(OCc5cccc(F)c5)c(Cl)c4)c3c2)o1` was tested. Which inhibition did it give?
Answer: -3.34%

Question: Which inhibition does the source give for `CS(=O)(=O)CCNCc1ccc(-c2ccc3ncnc(Nc4ccc(OCc5cccc(F)c5)c(C(F)(F)F)c4)c3c2)o1` here?
Answer: 1.29%

Question: How did the inhibition turn out when `COc1ccc(-c2nn3ncccc3c2-c2ccnc(Nc3ccc(Cl)c(C(F)(F)F)c3)n2)cc1` was run?
Answer: -0.2%

Question: How did the inhibition turn out when `CCn1c(-c2nonc2N)nc2ccncc21` was run?
Answer: 0.41%

Question: For `Nc1ncnc2occ(-c3ccc(NC(=O)Nc4cccc(C(F)(F)F)c4)cc3)c12`, which inhibition is on record?
Answer: 1.68%

Question: For `CC(C)=Cc1cccc2c1/C(=N/Nc1ccc(S(N)(=O)=O)cc1)C(=O)N2`, which inhibition is on record?
Answer: 1.29%

Question: With `Fc1cccc(COc2ccc(Nc3ncnc4cc(-c5ccc[nH]5)sc34)cc2Cl)c1` as the molecule, how does the inhibition read?
Answer: -1.9%

Question: For `CCN1CCC(CC(=O)Nc2n[nH]c3nc(-c4cccs4)c(Br)cc23)CC1`, which inhibition is on record?
Answer: 0.74%

Question: `NC(=O)c1ccc(-c2nc(-c3ccccn3)c(-c3ccc4c(c3)OCO4)[nH]2)cc1` was tested. Which inhibition did it give?
Answer: 3.42%

Question: For `CCn1c(-c2nonc2N)nc2c(C#CC(C)(C)O)nc(OC[C@@H](N)c3ccccc3)cc21`, which inhibition is on record?
Answer: 8.94%

Question: How did the inhibition turn out when `CCn1c(-c2nonc2N)nc2cncc(C(=O)N3CC[C@H](N)C3)c21` was run?
Answer: 45.5%

Question: `Cc1ccc(NC(=O)c2ccnc(N3CCCC3)c2)cc1-c1ccc(C(=O)NCC2CC2)cc1` was tested. Which inhibition did it give?
Answer: -0.77%

Question: `COc1cc(C)c(NC(=O)CN(C)C)cc1Nc1nc(Nc2cccc(F)c2C(N)=O)c2cc[nH]c2n1` was tested. Which inhibition did it give?
Answer: 5.42%

Question: Which inhibition does the source give for `CCn1c(-c2nonc2N)nc2cnc(Oc3cccc(NC(=O)c4ccc(OCCN5CCOCC5)cc4)c3)cc21` here?
Answer: 34.1%

Question: Which inhibition does the source give for `Nc1nc(-c2ccc3c(c2)C(=Cc2cc(Br)c(O)c(Br)c2)C(=O)N3)cs1` here?
Answer: 1.51%

Question: Which inhibition does the source give for `COc1ccc(-c2ccncc2)cc1C(N)=O` here?
Answer: 1.9%

Question: With `CC1=C(C(=O)Nc2ccc3[nH]ncc3c2)C(c2ccc(Cl)c(Cl)c2)CC(=O)N1` (stereo not drawn) as the molecule, how does the inhibition read?
Answer: 1.24%

Question: `Fc1cccc(COc2ccc(Nc3ncnc4sc(-c5cccs5)cc34)cc2Cl)c1` was tested. Which inhibition did it give?
Answer: 0.09%

Question: For `CN1CCC(C(=O)Nc2n[nH]c3nnc(-c4ccccc4)cc23)CC1`, which inhibition is on record?
Answer: 1.72%

Question: For `Cc1nn(C)c2cc(N(C)c3ccnc(Nc4cccc(S(N)(=O)=O)c4)n3)ccc12`, which inhibition is on record?
Answer: 6.39%

Question: For `COC(=O)Nc1nc2cc(Oc3ccc(NC(=O)Nc4cccc(C(=O)O)c4)cc3)ccc2[nH]1`, which inhibition is on record?
Answer: -3.65%

Question: Which inhibition does the source give for `CS(=O)(=O)CCNCc1nc(-c2ccc3ncnc(Nc4ccc(F)c(Cl)c4)c3c2)cs1` here?
Answer: 0.92%

Question: Which inhibition does the source give for `CS(=O)(=O)CCNCc1ccc(-c2ccc3ncnc(Nc4ccc(OCc5ccccc5)c(Cl)c4)c3c2)o1` here?
Answer: -0.42%

Question: `COC(=O)Nc1nc2cc(Oc3cccc(NC(=O)Nc4cc(C(F)(F)F)ccc4F)c3)ccc2[nH]1` was tested. Which inhibition did it give?
Answer: 0.96%

target: Protein kinase C beta type (Homo sapiens) (UniProt P05771); conditions: at 0.1 µM;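 note: PKC-beta1 splice variant of the enzyme, figure reported as mean inhibition, measured within the GSK PKIS kinase profiling panel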
Sequence (P05771 2-671 limits assumed): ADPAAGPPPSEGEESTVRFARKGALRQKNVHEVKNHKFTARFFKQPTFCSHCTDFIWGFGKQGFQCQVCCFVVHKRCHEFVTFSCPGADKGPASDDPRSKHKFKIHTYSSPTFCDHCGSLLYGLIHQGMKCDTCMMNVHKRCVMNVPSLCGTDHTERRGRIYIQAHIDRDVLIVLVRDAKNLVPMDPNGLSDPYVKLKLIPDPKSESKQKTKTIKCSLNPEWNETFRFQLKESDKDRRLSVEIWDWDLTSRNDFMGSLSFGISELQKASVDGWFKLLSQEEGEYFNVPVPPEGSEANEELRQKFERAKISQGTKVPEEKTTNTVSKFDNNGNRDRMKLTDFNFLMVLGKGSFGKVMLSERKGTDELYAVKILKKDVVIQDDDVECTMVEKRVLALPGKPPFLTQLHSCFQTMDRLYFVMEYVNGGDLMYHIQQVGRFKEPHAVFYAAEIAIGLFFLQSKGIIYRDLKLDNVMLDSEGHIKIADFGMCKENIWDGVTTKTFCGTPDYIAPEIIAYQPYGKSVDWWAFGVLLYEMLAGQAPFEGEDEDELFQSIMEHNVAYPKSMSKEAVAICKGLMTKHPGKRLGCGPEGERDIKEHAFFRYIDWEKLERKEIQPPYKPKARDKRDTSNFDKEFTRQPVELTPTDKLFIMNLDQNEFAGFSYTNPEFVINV

Question: Which inhibition does the source give for `COc1ccc(-c2coc3ncnc(N)c23)cc1` here?
Answer: -0.46%

Question: Which inhibition does the source give for `Cc1cc(O)cc(C)c1/C=C/c1cncc(-c2nn[nH]n2)c1` here?
Answer: 0.1%

Question: `NCc1ccc(-c2nc(-c3ccc(Cl)c(O)c3)c(-c3ccncc3)[nH]2)cc1` was tested. Which inhibition did it give?
Answer: 5.37%

Question: For `Cc1ccc(C(=O)NC2CCCCC2)cc1-c1ccc(C(=O)NCC2CC2)cc1`, which inhibition is on record?
Answer: 1.17%

Question: For `COc1cccc(-n2ncc3c(N/N=C/c4cccc(F)c4)ncnc32)c1`, which inhibition is on record?
Answer: 0.85%

Question: How did the inhibition turn out when `[O-][S+]1CCN(Cc2ccc(-c3ccc4ncnc(Nc5ccc(OCc6ccccc6)c(F)c5)c4c3)o2)CC1` was run?
Answer: -0.89%

Question: With `COc1cc2c(cc1Nc1nc(N3CCc4ccccc43)c3cc[nH]c3n1)N(C(=O)CN(C)C)CC2` as the molecule, how does the inhibition read?
Answer: 1.5%

Question: Which inhibition does the source give for `COc1cc2ncn(-c3cc(OCc4ccccc4Cl)c(C(N)=O)s3)c2cc1OC` here?
Answer: 0.65%

Question: Which inhibition does the source give for `COc1ccccc1Nc1ncc(-c2ccccc2)o1` here?
Answer: 1.34%

Question: For `c1cnn2ncc(-c3ccnc(Nc4ccc5c(c4)OCCO5)n3)c2c1`, which inhibition is on record?
Answer: 1.95%

Question: `CS(=O)(=O)CCN(CC#N)Cc1ccc(-c2ccc3ncnc(Nc4ccc(OCc5cccc(F)c5)c(Cl)c4)c3c2)o1` was tested. Which inhibition did it give?
Answer: -0.34%

Question: For `CS(=O)(=O)CCNCc1ccc(-c2ccc3ncnc(Nc4ccc(OCc5cccc(F)c5)c(C(F)(F)F)c4)c3c2)o1`, which inhibition is on record?
Answer: 0.59%

Question: Which inhibition does the source give for `COc1ccc(-c2nn3ncccc3c2-c2ccnc(Nc3ccc(Cl)c(C(F)(F)F)c3)n2)cc1` here?
Answer: 0.17%

Question: Which inhibition does the source give for `CCn1c(-c2nonc2N)nc2ccncc21` here?
Answer: -0.82%

Question: `Nc1ncnc2occ(-c3ccc(NC(=O)Nc4cccc(C(F)(F)F)c4)cc3)c12` was tested. Which inhibition did it give?
Answer: 0.7%

Question: For `CC(C)=Cc1cccc2c1/C(=N/Nc1ccc(S(N)(=O)=O)cc1)C(=O)N2`, which inhibition is on record?
Answer: 0.26%

Question: Which inhibition does the source give for `Fc1cccc(COc2ccc(Nc3ncnc4cc(-c5ccc[nH]5)sc34)cc2Cl)c1` here?
Answer: 1.37%

Question: For `CCN1CCC(CC(=O)Nc2n[nH]c3nc(-c4cccs4)c(Br)cc23)CC1`, which inhibition is on record?
Answer: 2.07%

Question: With `NC(=O)c1ccc(-c2nc(-c3ccccn3)c(-c3ccc4c(c3)OCO4)[nH]2)cc1` as the molecule, how does the inhibition read?
Answer: -0.16%

Question: `CCn1c(-c2nonc2N)nc2c(C#CC(C)(C)O)nc(OC[C@@H](N)c3ccccc3)cc21` was tested. Which inhibition did it give?
Answer: 6.21%

Question: For `CCn1c(-c2nonc2N)nc2cncc(C(=O)N3CC[C@H](N)C3)c21`, which inhibition is on record?
Answer: 43.9%

Question: How did the inhibition turn out when `Cc1ccc(NC(=O)c2ccnc(N3CCCC3)c2)cc1-c1ccc(C(=O)NCC2CC2)cc1` was run?
Answer: 0.1%

Question: For `COc1cc(C)c(NC(=O)CN(C)C)cc1Nc1nc(Nc2cccc(F)c2C(N)=O)c2cc[nH]c2n1`, which inhibition is on record?
Answer: -0.18%

Question: `CCn1c(-c2nonc2N)nc2cnc(Oc3cccc(NC(=O)c4ccc(OCCN5CCOCC5)cc4)c3)cc21` was tested. Which inhibition did it give?
Answer: 37.3%

Question: How did the inhibition turn out when `Nc1nc(-c2ccc3c(c2)C(=Cc2cc(Br)c(O)c(Br)c2)C(=O)N3)cs1` was run?
Answer: 0.67%

Question: Which inhibition does the source give for `COc1ccc(-c2ccncc2)cc1C(N)=O` here?
Answer: -0.74%

Question: `CC1=C(C(=O)Nc2ccc3[nH]ncc3c2)C(c2ccc(Cl)c(Cl)c2)CC(=O)N1` (stereo not drawn) was tested. Which inhibition did it give?
Answer: -1.01%

Question: Which inhibition does the source give for `Fc1cccc(COc2ccc(Nc3ncnc4sc(-c5cccs5)cc34)cc2Cl)c1` here?
Answer: -0.52%

Question: With `CN1CCC(C(=O)Nc2n[nH]c3nnc(-c4ccccc4)cc23)CC1` as the molecule, how does the inhibition read?
Answer: 1.03%

Question: How did the inhibition turn out when `Cc1nn(C)c2cc(N(C)c3ccnc(Nc4cccc(S(N)(=O)=O)c4)n3)ccc12` was run?
Answer: 1.44%

Question: How did the inhibition turn out when `COC(=O)Nc1nc2cc(Oc3ccc(NC(=O)Nc4cccc(C(=O)O)c4)cc3)ccc2[nH]1` was run?
Answer: 0.02%

Question: `CS(=O)(=O)CCNCc1nc(-c2ccc3ncnc(Nc4ccc(F)c(Cl)c4)c3c2)cs1` was tested. Which inhibition did it give?
Answer: 1.56%

Question: How did the inhibition turn out when `CS(=O)(=O)CCNCc1ccc(-c2ccc3ncnc(Nc4ccc(OCc5ccccc5)c(Cl)c4)c3c2)o1` was run?
Answer: -1.09%

Question: Which inhibition does the source give for `COC(=O)Nc1nc2cc(Oc3cccc(NC(=O)Nc4cc(C(F)(F)F)ccc4F)c3)ccc2[nH]1` here?
Answer: 0.04%
